A word on the AC50: it is the concentration at which the activity in the assay is half-maximal.

Activity calls are given as the source filed them. Rule for the calls: active = hit-call score of the fitted dose curve at least 0.9, where 1 is the maximum; inactive = score below 0.9.

This note sets out measurements from PubChem BioAssay (EPA / NIEHS).

A short description of experiment [1]: ATG_E_Box_CIS: Attagene CIS-FACTORIAL HepG2 Assay for human Enhancer Box (E-box) (AID 2282936). The settings on record: HepG2 E-box cis-reporter transcription, actives raise or lower the signal. The essentials:
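Multiplexed CIS reporter system in transiently transfected HepG2 cells measures native transcription factor activity. Reporter RNA after 24 h exposure is profiled by RT-PCR-capillary electrophoresis.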

Experiment [2] in a line: ATG_M_61_CIS: Attagene CIS-FACTORIAL HepG2 Assay for M61 Transcription Factor (Internal Marker) (AID 2282937). The settings on record: HepG2 Attagene CIS-FACTORIAL M61 internal marker reporter; actives raise or lower the signal. The essentials: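 Readout is reporter mRNA by RT-PCR, fluorescent primer extension and capillary electrophoresis, with gain or loss fitted relative to DMSO. Transfected HepG2 cells carrying endogenous-TF-driven cis reporters were exposed to chemicals for 24 hours.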

The nature of experiment [3]: ATG_EGR_CIS: Attagene CIS-FACTORIAL HepG2 Assay for human Early Growth Response 1 (EGR1) (AID 2282938). The settings on record: HepG2 Attagene CIS-FACTORIAL EGR reporter mRNA; actives raise or lower the signal. The gist of the method:
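After 24 h compound exposure, RNA from reporter-transfected HepG2 cells was reverse-transcribed, PCR-amplified, fluorescently labelled and resolved by capillary electrophoresis. EGR1 reporter transcript changes, up or down, were fitted against DMSO, reflecting endogenous transcription-factor activity.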

Experiment [4] is described as follows: ATG_M_19_CIS: Attagene CIS-FACTORIAL HepG2 Assay for M19 Transcription Factor (Internal Marker) (AID 2282939). The settings on record: HepG2 Attagene CIS-FACTORIAL M19 internal marker reporter; actives raise or lower the signal. The gist of the method: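 Readout: fluorescent reporter-transcript fragments by capillary electrophoresis after RT-PCR. Human HepG2 liver cells carried transfected MRTU constructs reporting endogenous transcription-factor activity; exposure 24 h. Gain or loss of signal fitted relative to DMSO.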

The nature of experiment [5]: ATG_ERE_CIS: Attagene CIS-FACTORIAL HepG2 Assay for Estrogen Response Element (ERE) (AID 2282940). The settings on record: HepG2 ERE cis-reporter, Attagene RNA transcript; actives raise or lower the signal. The essentials: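 Readout: reporter mRNA induction by RT-PCR, FAM-labelled primer extension, HpaI digestion and capillary electrophoresis, 24 h after dosing transfected HepG2 cells. Endogenous transcription factors act on cis-element-regulated reporters. Gain or loss fitted against DMSO.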

A short description of experiment [6]: ATG_Ets_CIS: Attagene CIS-FACTORIAL HepG2 Assay for human Erythroblast Transformation Specific (ETS) (AID 2282941). The settings on record: HepG2 ETS cis-reporter transcription, actives raise or lower the signal. The essentials: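 HepG2 cells transiently transfected with cis-promoter reporter transcription units were dosed for 24 h; reporter mRNA was measured by RT-PCR, 6-FAM primer extension, HpaI digestion and capillary electrophoresis, with bidirectional fitting against DMSO baseline.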

Experiment [7] has as its target Hepatocyte nuclear factor 3-beta (Homo sapiens) (UniProt Q9Y261). Briefly: ATG_FoxA2_CIS: Attagene CIS-FACTORIAL HepG2 Assay for human Forkhead box A2 (FOXA2) (AID 2282942). The settings on record: HepG2 cis-reporter transcription factor activity, 24 h; actives raise or lower the signal. The essentials: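 Endogenous transcription factor activity is captured via cis-element-driven reporter transcripts in transfected HepG2. Total RNA taken at 24 h post-dosing; labelled RT-PCR products resolved by capillary electrophoresis. Gain or loss fitted versus DMSO.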

Experiment [8] can be described thus: ATG_FoxO_CIS: Attagene CIS-FACTORIAL HepG2 Assay for human Forkhead box O (FoxO) (AID 2282943). The settings on record: HepG2 Attagene cis-reporter, FoxO element, mRNA; actives raise or lower the signal. The essentials: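 Values reflect reporter mRNA induction or loss in HepG2 cells 24 h post-dosing, fitted bidirectionally with DMSO as negative control and baseline. Detection used RT-PCR and fluorescence capillary electrophoresis.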

A short description of experiment [9]: ATG_GATA_CIS: Attagene CIS-FACTORIAL HepG2 Assay for human GATA Binding Protein (AID 2282944). The settings on record: HepG2 GATA cis-element reporter, Attagene multiplex mRNA; actives raise or lower the signal. The gist of the method: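 Read-out: fluorescent reporter mRNA fragments resolved by capillary electrophoresis after RT-PCR. Human liver HepG2 cells carried transiently transfected cis-regulated reporter constructs; chemicals incubated 24 h; gain or loss of signal fitted relative to DMSO.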

Experiment [10] is described as follows: ATG_GLI_CIS: Attagene CIS-FACTORIAL HepG2 Assay for human Zinc Finger Protein GLI1 (AID 2282945). The settings on record: HepG2, Attagene cis-factorial reporter mRNA, GLI element; actives raise or lower the signal. The gist of the method: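 HepG2 cells transiently transfected with cis-promoter multiplexed reporter units report endogenous transcription factor activity. After 24 h chemical exposure, reporter mRNA was quantified by RT-PCR, 6-FAM labelling, HpaI digestion and capillary electrophoresis, with bidirectional fitting against DMSO.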

Experiment [11] is described as follows: ATG_GRE_CIS: Attagene CIS-FACTORIAL HepG2 Assay for human Glucocorticoid Response Elements (GRE) (AID 2282947). The settings on record: HepG2 GRE cis-reporter, Attagene multiplex mRNA; actives raise or lower the signal. The essentials: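 Following 24 h chemical exposure of transiently transfected HepG2 cells, total RNA was reverse-transcribed and reporter cDNA amplified, fluorescently labelled and sized by capillary electrophoresis. Signal gain or loss was fitted relative to DMSO vehicle.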

Experiment [12] is described as follows: ATG_ISRE_CIS: Attagene CIS-FACTORIAL HepG2 Assay for human Interferon Regulatory Factor 1 (IRF1) binding to an Interferon-Stimulated Response Element (ISRE) (AID 2282948). The settings on record: HepG2 ISRE cis-reporter (Attagene), mRNA transcription readout; actives raise or lower the signal. The essentials: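 HepG2 cells transiently transfected with multiplexed cis-promoter reporter units; after 24 h compound exposure, reporter mRNA quantified by RT-PCR, FAM labelling, HpaI digestion and capillary electrophoresis. Bidirectional fit versus DMSO baseline.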

The nature of experiment [13]: ATG_M_32_CIS: Attagene CIS-FACTORIAL HepG2 Assay for M32 Transcription Factor (Internal Marker) (AID 2282949).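 Note: background control marker of the multiplexed CIS panel rather than a real target.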 The settings on record: HepG2 Attagene cis-factorial M32 reporter, mRNA; actives raise or lower the signal. The essentials:
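Fluorescent capillary electrophoresis peaks of HpaI-digested, FAM-labelled RT-PCR reporter products give the signal. Source: transiently transfected human liver HepG2 cells, 24 h after chemical dosing; bidirectional fitting against DMSO.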

A short description of experiment [14]: ATG_M_06_CIS: Attagene CIS-FACTORIAL HepG2 Assay for M06 Transcription Factor (Internal Marker) (AID 2282950). The settings on record: HepG2 Attagene CIS-FACTORIAL M06 internal marker reporter; actives raise or lower the signal. The essentials: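 Terse: HepG2, transient MRTU transfection (FuGene 6), 24 h dosing; total RNA, oligo(dT) RT, PCR, FAM label, HpaI cut, capillary electrophoresis; bidirectional fit vs DMSO baseline; background-control endpoint.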

In experiment [15] the target is Hypoxia-inducible factor 1-alpha (Homo sapiens) (UniProt Q16665). Nature of the experiment: ATG_HIF1a_CIS: Attagene CIS-FACTORIAL HepG2 Assay for human Hypoxia Inducible Factor 1 (HIF1A) (AID 2282951). The settings on record: HepG2 Attagene cis-factorial HIF1a reporter transcription; actives raise or lower the signal. The essentials: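 Activity is fitted in both directions relative to DMSO. Reporter transcripts are read by RT-PCR, fluorescent primer extension and capillary electrophoresis after 24 h chemical treatment. The cells are HepG2 carrying transiently transfected cis-element-driven reporter units responding to endogenous factors.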

Experiment [16] addresses Hepatocyte nuclear factor 6 (Homo sapiens) (UniProt Q9UBC0). Briefly: ATG_HNF6_CIS: Attagene CIS-FACTORIAL HepG2 Assay for human Hepatocyte Nuclear Factor 6 (HNF6) (AID 2282952). The settings on record: HepG2 Attagene cis-factorial HNF6 reporter transcription; actives raise or lower the signal. The gist of the method: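 Reporter mRNA induction or loss in HepG2 after 24 h exposure; transient cis-MRTU transfection; fragments quantified by capillary electrophoresis; bidirectional analysis, DMSO as negative control.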

The target in experiment [17] is Heat shock factor protein 1 (Homo sapiens) (UniProt Q00613). Nature of the experiment: ATG_HSE_CIS: Attagene CIS-FACTORIAL HepG2 Assay for human Heat Shock Transcription Factor 1 (HSE) (AID 2282953). The settings on record: HepG2 HSE cis-reporter, Attagene RNA transcription; actives raise or lower the signal. The gist of the method:
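Read-out: fluorescence of reporter-specific RT-PCR fragments separated by capillary electrophoresis. HepG2 carrying transfected cis-element reporter units; 24 h dosing; activity fitted in both directions relative to DMSO baseline.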

Experiment [18] is described as follows: ATG_MRE_CIS: Attagene CIS-FACTORIAL HepG2 Assay for human Metal Responsive Element (MRE) (AID 2282954). The settings on record: HepG2 MRE cis-reporter transcription, Attagene multiplex; actives raise or lower the signal. The gist of the method:
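Step one: transfect HepG2 with cis-regulated reporter units. Step two: dose 24 h. Step three: isolate RNA, RT-PCR, 6-FAM label, HpaI digest, capillary electrophoresis. Fit bidirectionally to DMSO.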

The target of experiment [19] is Bile acid receptor (Homo sapiens) (UniProt Q96RI1). Nature of the experiment: ATG_IR1_CIS: Attagene CIS-FACTORIAL HepG2 Assay for human Nuclear Receptor Subfamily 1 Group H Member 4 (NR1H4), IR1 submotif (AID 2282946). The settings on record: IR1 reporter transcription, actives raise or lower the signal. The essentials:
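Transient MRTU transfection, HepG2; 24 h dosing; RNA → RT-PCR → 6-FAM primer extension → HpaI digest → capillary electrophoresis fluorescence. Gain/loss of signal fitted relative to DMSO.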

Heat shock factor protein 1 (Homo sapiens), sequence (Q00613 whole entry, looked up, the tested form may be a part): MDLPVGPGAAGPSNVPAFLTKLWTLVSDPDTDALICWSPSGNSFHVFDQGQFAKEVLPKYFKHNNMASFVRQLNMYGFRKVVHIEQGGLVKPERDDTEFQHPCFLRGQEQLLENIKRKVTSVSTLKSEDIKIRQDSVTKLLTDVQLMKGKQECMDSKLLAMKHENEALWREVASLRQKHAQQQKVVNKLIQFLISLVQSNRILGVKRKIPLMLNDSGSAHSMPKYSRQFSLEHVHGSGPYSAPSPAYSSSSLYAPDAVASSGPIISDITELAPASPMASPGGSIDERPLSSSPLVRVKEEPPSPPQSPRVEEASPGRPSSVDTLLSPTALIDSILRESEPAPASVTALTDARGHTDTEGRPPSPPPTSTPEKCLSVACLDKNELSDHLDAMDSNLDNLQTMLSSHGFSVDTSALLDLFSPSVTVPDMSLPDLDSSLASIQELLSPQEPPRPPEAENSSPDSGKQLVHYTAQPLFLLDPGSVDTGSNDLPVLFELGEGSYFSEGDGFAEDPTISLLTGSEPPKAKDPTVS
Hepatocyte nuclear factor 6 (Homo sapiens), sequence (Q9UBC0 whole entry, looked up, the tested form may be a part): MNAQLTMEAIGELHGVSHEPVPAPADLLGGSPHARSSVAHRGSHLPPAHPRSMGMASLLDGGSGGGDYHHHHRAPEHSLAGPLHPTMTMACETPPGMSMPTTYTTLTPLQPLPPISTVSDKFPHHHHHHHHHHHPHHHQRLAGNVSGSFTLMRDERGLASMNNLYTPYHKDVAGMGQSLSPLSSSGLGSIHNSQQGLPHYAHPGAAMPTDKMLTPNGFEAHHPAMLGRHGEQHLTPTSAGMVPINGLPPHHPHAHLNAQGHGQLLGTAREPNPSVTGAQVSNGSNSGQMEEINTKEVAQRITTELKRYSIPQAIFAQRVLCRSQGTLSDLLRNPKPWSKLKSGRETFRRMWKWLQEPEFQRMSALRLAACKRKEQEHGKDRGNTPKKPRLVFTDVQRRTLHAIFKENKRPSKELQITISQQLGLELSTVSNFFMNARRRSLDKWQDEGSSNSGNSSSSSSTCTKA
Hepatocyte nuclear factor 3-beta (Homo sapiens), sequence (Q9Y261 whole entry, looked up): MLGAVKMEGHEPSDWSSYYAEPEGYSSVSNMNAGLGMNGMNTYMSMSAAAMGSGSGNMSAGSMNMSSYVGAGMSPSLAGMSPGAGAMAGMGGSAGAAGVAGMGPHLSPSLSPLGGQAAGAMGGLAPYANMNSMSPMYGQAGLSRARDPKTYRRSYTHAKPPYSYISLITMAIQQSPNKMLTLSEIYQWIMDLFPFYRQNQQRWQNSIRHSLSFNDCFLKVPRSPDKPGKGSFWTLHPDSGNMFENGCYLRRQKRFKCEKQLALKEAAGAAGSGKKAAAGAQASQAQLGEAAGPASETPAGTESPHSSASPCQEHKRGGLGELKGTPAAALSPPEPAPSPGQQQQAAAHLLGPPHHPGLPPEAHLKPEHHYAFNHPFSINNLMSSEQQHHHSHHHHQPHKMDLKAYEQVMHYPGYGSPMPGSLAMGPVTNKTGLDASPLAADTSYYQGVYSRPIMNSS
Hypoxia-inducible factor 1-alpha (Homo sapiens), sequence (Q16665 whole entry, looked up): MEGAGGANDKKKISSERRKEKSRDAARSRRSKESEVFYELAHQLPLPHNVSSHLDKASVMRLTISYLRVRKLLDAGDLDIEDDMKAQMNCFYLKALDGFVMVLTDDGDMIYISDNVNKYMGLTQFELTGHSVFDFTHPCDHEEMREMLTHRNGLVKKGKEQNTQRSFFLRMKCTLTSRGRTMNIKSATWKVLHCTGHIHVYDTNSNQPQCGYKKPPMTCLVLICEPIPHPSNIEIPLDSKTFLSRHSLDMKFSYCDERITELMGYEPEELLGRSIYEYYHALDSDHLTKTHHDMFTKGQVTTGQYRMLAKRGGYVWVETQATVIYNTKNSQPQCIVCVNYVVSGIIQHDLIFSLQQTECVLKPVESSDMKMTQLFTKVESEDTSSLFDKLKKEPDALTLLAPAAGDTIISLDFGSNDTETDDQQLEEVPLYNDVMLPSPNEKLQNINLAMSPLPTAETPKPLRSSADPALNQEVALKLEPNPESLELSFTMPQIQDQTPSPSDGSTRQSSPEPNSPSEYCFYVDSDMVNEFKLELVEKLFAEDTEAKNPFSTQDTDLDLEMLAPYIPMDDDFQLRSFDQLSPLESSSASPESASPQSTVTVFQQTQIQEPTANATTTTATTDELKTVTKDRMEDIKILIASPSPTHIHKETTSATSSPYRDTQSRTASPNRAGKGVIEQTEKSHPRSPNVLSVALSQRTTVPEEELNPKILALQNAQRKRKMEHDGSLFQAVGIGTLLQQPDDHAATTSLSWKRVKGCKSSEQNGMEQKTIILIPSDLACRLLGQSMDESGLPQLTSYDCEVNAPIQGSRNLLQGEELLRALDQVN
Bile acid receptor (Homo sapiens), sequence (Q96RI1 whole entry, looked up): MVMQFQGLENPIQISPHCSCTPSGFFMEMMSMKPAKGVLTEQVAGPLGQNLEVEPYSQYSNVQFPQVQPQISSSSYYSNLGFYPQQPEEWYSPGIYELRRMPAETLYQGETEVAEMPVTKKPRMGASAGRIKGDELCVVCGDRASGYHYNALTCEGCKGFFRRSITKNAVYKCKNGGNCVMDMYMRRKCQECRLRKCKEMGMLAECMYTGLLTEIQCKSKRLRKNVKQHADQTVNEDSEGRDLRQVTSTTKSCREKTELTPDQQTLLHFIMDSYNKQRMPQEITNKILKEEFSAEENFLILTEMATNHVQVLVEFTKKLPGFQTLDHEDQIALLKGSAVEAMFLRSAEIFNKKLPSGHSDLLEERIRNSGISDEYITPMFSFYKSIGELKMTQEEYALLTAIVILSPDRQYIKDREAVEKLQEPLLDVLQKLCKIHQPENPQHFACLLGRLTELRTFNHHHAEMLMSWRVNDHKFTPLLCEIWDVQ

Turning to `COCCOC[C@H](CC1(C(=O)NC2CCC(C(=O)O)CC2)CCCC1)C(=O)Oc1ccc2c(c1)CCC2` (some centres undefined), the outcome in [1], in experiment [2], in experiment [3], in [4], in experiment [5] and in experiment [6] was inactive. The outcome in experiment [7], in [8], in experiment [9], in experiment [10], in experiment [11] and in [12] was inactive. The call in [13], in [14], in experiment [15], in experiment [16], in experiment [17] and in experiment [18] was inactive.
Turning to `COc1cc(C=O)ccc1O`, the outcome in experiment [1], in [2], in [3], in experiment [4], in experiment [6] and in experiment [7] was inactive. The outcome in experiment [8], in experiment [9], in experiment [10], in experiment [19], in [12] and in [13] was inactive. Further, the outcome in experiment [14], in experiment [15], in [16] and in experiment [18] was inactive.
On to `CCNc1cccc(C)c1`, for which the result in [1], in experiment [2], in [3], in [4], in experiment [6] and in [7] was inactive. Moreover, the result in experiment [8], in experiment [9], in experiment [10], in [12], in experiment [13] and in experiment [14] was inactive. Moreover, the compound was called inactive in experiment [16], in experiment [17] and in experiment [18]. In addition, the AC50 in [15] is 60.8 µM (active).
In the case of `O=c1[nH]cc(F)c(=O)[nH]1`, the result in [1], in experiment [2], in experiment [3], in [5], in [6] and in experiment [7] was inactive. The compound was classed as inactive in [8], in experiment [9], in [10], in experiment [19], in experiment [11] and in [12]. The call in experiment [13], in experiment [14], in experiment [16], in [17] and in experiment [18] was inactive.
Take `Cc1c(C(=O)O)c(O)cc2c1C(=O)c1c(O)c([C@@H]3O[C@H](CO)[C@@H](O)[C@H](O)[C@H]3O)c(O)c(O)c1C2=O`: the outcome in experiment [1], in experiment [2], in experiment [3], in experiment [6], in experiment [7] and in experiment [8] was inactive. In addition, the outcome in experiment [9], in experiment [10], in experiment [19], in [11], in experiment [12] and in [13] was inactive. Moreover, the outcome in experiment [14], in experiment [15], in experiment [16] and in experiment [18] was inactive.
Turning to `CC=Cc1ccc(O)c(OC)c1`, the result in experiment [1], in experiment [2], in experiment [3], in experiment [5], in [6] and in [7] was inactive. The result in [8], in [9], in [10], in experiment [12], in [13] and in [14] was inactive. For the same compound, the result in experiment [15], in experiment [16], in experiment [17] and in [18] was inactive.
`CN1CCCC1=O`: the outcome in experiment [1], in [2], in [3], in experiment [6], in [7] and in experiment [8] was inactive. Besides, the result in experiment [9], in [10], in [12], in experiment [13], in experiment [14] and in experiment [15] was inactive. For the same compound, the compound was classed as inactive in experiment [16], in experiment [17] and in experiment [18].
Regarding `C[C@]12C=CC(=O)C=C1CC[C@@H]1[C@@H]2C(=O)C[C@@]2(C)[C@H]1CC[C@]2(O)C(=O)CO`, the result in [1], in [2], in [3], in [6], in [7] and in experiment [8] was inactive. In addition, the result in experiment [9], in [10], in experiment [12], in [13], in [14] and in experiment [15] was inactive. Further, the compound was classed as inactive in experiment [16], in [17] and in experiment [18].
